Assay results from PubChem BioAssay (Tox21).
Where “and” joins values, the source holds several entries; their conditions need not be identical. Equal values may be shown once. Results filed as inconclusive are left out. Where a structure was tested more than once in an assay, its records may differ in their call. Calls of active or inactive are those of the source. Unless noted, the call rests on the fitted dose curve; in most records, active means well fitted curve in the direction sought with a large enough effect in the repeat runs; inconclusive means weak or mixed curves; inactive means no such curve, though single readings can be large; an effect the other way counts as inactive or inconclusive.

What was measured:
[1] = qHTS assay for small molecule agonists of the p53 signaling pathway (AID 651631; calls by dose curve; further: nearly all actives have a fitted effect of over 15% in size; further: potency means the concentration at half of the fitted maximal effect)
Outline: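 Fluorescence intensity from cleaved LiveBLAzer B/G substrate (2 h, room temperature) served as the signal. Beforehand, HCT-116 reporter cells bearing p53 response elements were treated 16 h at 37 °C with DMSO-dissolved compounds.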

[2] = qHTS assay for small molecule agonists of the p53 signaling pathway - cell viability (AID 651633; calls by dose curve; further: nearly all actives have a fitted effect of over 30% in size; further: potency means the concentration at half of the fitted maximal effect)
Outline: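 p53RE-bla cells, seeded at 4,000 per well and rested 5 h at 37 C/5% CO2, received compounds in DMSO for 16 h at 37 C. CellTiter-Glo was then added, and luminescence was read after 30 min at room temperature to gauge cytotoxicity.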

[3] = qHTS assay for small molecules that induce genotoxicity in human embryonic kidney cells expressing luciferase-tagged ATAD5 - cell viability (AID 651634; calls by dose curve; further: nearly all actives have a fitted effect of over 25% in size)
Outline: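 After 15.5 hr incubation with compound at 37C, 5% CO2, HEK293T ATAD5-luciferase cells received CellTiter-Fluor reagent; fluorescence intensity was quantified following 30 min at 37C.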

[4] = qHTS assay for small molecule disruptors of the mitochondrial membrane potential - cell viability (AID 720634; calls by dose curve; further: nearly all actives have a fitted effect of over 20% in size; further: potency means the concentration at half of the fitted maximal effect)
Outline: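 ATP-based luminescent viability readout (CellTiter-Glo, 30 min, room temperature) in HepG2 cells multiplexed with the m-MPI membrane potential dye; compound exposure lasted 1 hr at 37 C.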

[5] = qHTS assay for small molecule disruptors of the mitochondrial membrane potential (AID 720635); further: potency means the concentration at half of the fitted maximal effect
Outline: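 HepG2 cells (2,000/well) attached overnight at 37C, then took compound for 1 hr at 37C, 5% CO2. Mito-MPS dye was added for 30 min; fluorescence was read at 490/535 nm (monomers) and 540/590 nm (aggregates).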

[6] = qHTS assay to test for compound auto fluorescence at 590 nm (red) in HepG2 cells (AID 720674)
Outline: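 Rose Bengal sodium served as the red fluorophore standard. HepG2 monolayers (overnight attachment, MEM with 10% FBS) were exposed to test compounds for 1 hr at 37 C and read at Ex 540/Em 590 nm.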

[7] = qHTS assay to test for compound auto fluorescence at 535 nm (green) in HepG2 cells (AID 720675)
[8] = qHTS assay to test for compound auto fluorescence at 460 nm (blue) in HEK293 cells (AID 720678)
Outline: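 Auto fluorescence in the blue band was quantified as triamterene equivalency. HEK293 cells were seeded at 2,000/well, dosed after a 4-5 hr attachment, and kept overnight at 37C before the 405/460 nm reading.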

[9] = qHTS assay to test for compound auto fluorescence at 590 nm (red) in HEK293 cells (AID 720679)
Outline: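 Autofluorescence equivalency to Rose Bengal sodium, 540/590nm, in HEK293 cells exposed overnight to 23 nL compound per well.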

[10] = qHTS assay for small molecules that induce genotoxicity in human embryonic kidney cells expressing luciferase-tagged ATAD5 (AID 651632); further: nearly all actives have a fitted effect of over 15% in size; further: potency means the concentration at half of the fitted maximal effect
Outline: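 Quantitative HTS in HEK293T expressing luciferase-tagged ATAD5, whose levels rise upon DNA damage. Exposure ran 16 hr at 37C and 5% CO2, with luminescence read 30 min after Amplite addition at room temperature.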

Measured: Potency

CCOC(=S)S
not listed: [10]
inactive: all other assays above

CCN(CC)C(=O)SCc1ccc(Cl)cc1
active: [5] 19.9 µM and 12.2 µM
not listed: [3]
inactive: all other assays above

CCN(CC)N=O
not listed: [8] | [10]
inactive: all other assays above

Clc1nc(Cl)nc(Cl)n1
not listed: [3]
inactive: all other assays above

Nc1cccnc1
not listed: [3] | [8]
inactive: all other assays above

Nc1ccc(Cl)cc1N
active: [1] 19.3 µM | [10] 56.7 µM and 5.45 µM | [5] 4.5 µM and 770 nM
not listed: [3] | [8]
inactive: all other assays above

c1ccc(P(c2ccccc2)c2ccccc2)cc1
not listed: [3] | [5] | [8]
inactive: all other assays above

CCCCC(CC)COC(=O)c1ccc(C(=O)OCC(CC)CCCC)c(C(=O)OCC(CC)CCCC)c1 (centres undefined)
not listed: [3] | [4] | [5]
inactive: all other assays above

O=C(O)CC[N+](=O)[O-]
not listed: [10]
inactive: all other assays above

COC(=O)c1sccc1S(=O)(=O)NC(=O)Nc1nc(C)nc(OC)n1
not listed: [3]
inactive: all other assays above

CCCCNC(=O)n1c(NC(=O)OC)nc2ccccc21
active: [1] 13.6 µM and 15.4 µM
not listed: [3]
inactive: all other assays above

Nc1ccc(-c2ccccc2)cc1
not listed: [4] | [5]
inactive: all other assays above

COP(=O)(OC)OC
not listed: [3]
inactive: all other assays above

CCC(=O)O[C@H]1CC[C@H]2[C@@H]3CCC4=CC(=O)CC[C@]4(C)[C@H]3CC[C@]12C
inactive and 61.1 µM (active): [2]
not listed: [3] | [5]
inactive: all other assays above

O=c1oc2ccccc2c(O)c1C(CC(O)c1ccc(-c2ccc(Br)cc2)cc1)c1ccccc1 (centres undefined)
active: [1] 21.1 µM and 46 µM | [2] 9.44 µM and 51.6 µM | [4] 6.68 µM | [5] 6.68 µM and 23 µM
not listed: [3]
inactive: all other assays above

CCC(CC)Nc1c([N+](=O)[O-])cc(C)c(C)c1[N+](=O)[O-]
active: [5] 49.2 µM
not listed: [3] | [4]
inactive: all other assays above

O=[N+]([O-])c1ccc(O)c([N+](=O)[O-])c1
active: [4] 10.9 µM | [5] 689 nM and 545 nM
not listed: [3]
inactive: all other assays above

NCc1cccnc1
not listed: [3] | [8]
inactive: all other assays above

C=C(C)C(=O)OCC1CO1 (centres undefined)
not listed: [3] | [8]
inactive: all other assays above

CCOc1cc(Oc2ccc(C(F)(F)F)cc2Cl)ccc1[N+](=O)[O-]
active: [4] 19.5 µM | [5] 17.4 µM and 24.3 µM
not listed: [3] | [8]
inactive: all other assays above

CCCCOCCOP(=O)(OCCOCCCC)OCCOCCCC
54.5 µM (active) and inactive: [2] | [4]
27.3 µM (active) and inactive: [5]
not listed: [3] | [8]
inactive: all other assays above

Oc1cc(Cl)ccc1Oc1ccc(Cl)cc1Cl
active: [2] 3.95 µM | [4] 11.1 µM | [5] 4.22 µM and 352 nM
not listed: [3] | [8]
inactive: all other assays above

Cc1cc(Cl)ccc1OCCCC(=O)O
not listed: [4] | [5] | [8]
inactive: all other assays above

CC1(C)C(C=C(Cl)Cl)C1C(=O)OC(C#N)c1cccc(Oc2ccccc2)c1 (centres undefined)
not listed: [3] | [4] | [5]
inactive: all other assays above

CC(O)CCO (centres undefined)
not listed: [4] | [5]
inactive: all other assays above

C=CC(=O)OCCO
not listed: [3]
inactive: all other assays above
